Data on 1 sequence can be found in paper PMC7862700, “An all-to-all approach to the identification of sequence-specific readers for epigenetic DNA modifications on cytosine”.

What all share (assay): DAPPL (digital affinity profiling via proximity ligation, sequencing); 10 mM Tris-HCl pH 7.5, 50 mM NaCl, 1 mM DTT, 4% glycerol, room temperature, 30 min; GST-TFs on glutathione beads, 16-mer random dsDNA library, 0.1% formaldehyde crosslink after washing; high values mean tight binding
Holding throughout (details): protein: recombinant; tags: N-terminal GST; dsDNA, one strand shown

For one assay, the target named is T1, FLI1 (Homo sapiens, UniProt Q01543 1-452).
T1 sequence: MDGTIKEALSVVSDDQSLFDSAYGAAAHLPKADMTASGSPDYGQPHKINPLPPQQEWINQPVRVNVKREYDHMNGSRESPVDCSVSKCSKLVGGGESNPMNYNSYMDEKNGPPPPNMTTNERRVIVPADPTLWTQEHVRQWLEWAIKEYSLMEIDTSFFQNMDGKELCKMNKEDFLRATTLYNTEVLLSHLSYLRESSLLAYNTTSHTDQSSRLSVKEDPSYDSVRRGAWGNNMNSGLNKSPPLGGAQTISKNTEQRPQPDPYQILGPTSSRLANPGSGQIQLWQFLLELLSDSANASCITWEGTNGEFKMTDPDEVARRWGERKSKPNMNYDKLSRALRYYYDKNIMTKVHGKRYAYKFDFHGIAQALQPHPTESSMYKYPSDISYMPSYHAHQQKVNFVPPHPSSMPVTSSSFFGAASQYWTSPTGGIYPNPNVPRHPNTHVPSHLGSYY
The method, boiled down:
(§1)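 Each value of binding signal is a hexamer's read frequency for a factor divided by the same hexamer's frequency in the tag-only sample. Barcoded, bead-captured GST fusions of human transcription factors made in yeast were pooled with that sample and incubated with 200 nmole of a random double-stranded 16-mer DNA library in Tris/NaCl/DTT/glycerol buffer at room temperature for 30 min. Washing, 0.1% formaldehyde crosslinking, proximity ligation, PCR and Illumina NextSeq500 sequencing followed.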

The target of a further assay is T2, ELK1 (Homo sapiens, UniProt P19419 1-428).
T2 sequence: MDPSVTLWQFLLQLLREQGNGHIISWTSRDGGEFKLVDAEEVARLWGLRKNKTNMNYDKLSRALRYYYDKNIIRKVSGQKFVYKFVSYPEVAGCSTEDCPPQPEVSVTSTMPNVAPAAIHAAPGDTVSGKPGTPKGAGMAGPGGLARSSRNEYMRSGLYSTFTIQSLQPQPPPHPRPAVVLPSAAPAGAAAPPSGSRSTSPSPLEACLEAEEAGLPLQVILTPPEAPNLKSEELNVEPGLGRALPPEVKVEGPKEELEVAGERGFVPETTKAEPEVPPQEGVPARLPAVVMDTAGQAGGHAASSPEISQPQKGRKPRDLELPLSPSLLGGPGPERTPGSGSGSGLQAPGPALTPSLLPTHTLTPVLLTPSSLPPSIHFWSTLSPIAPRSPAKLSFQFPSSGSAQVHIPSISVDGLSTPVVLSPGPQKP
The method, boiled down: as §1

The target of another assay is T3, GABPA (Homo sapiens, UniProt Q06546 1-454).
T3 sequence: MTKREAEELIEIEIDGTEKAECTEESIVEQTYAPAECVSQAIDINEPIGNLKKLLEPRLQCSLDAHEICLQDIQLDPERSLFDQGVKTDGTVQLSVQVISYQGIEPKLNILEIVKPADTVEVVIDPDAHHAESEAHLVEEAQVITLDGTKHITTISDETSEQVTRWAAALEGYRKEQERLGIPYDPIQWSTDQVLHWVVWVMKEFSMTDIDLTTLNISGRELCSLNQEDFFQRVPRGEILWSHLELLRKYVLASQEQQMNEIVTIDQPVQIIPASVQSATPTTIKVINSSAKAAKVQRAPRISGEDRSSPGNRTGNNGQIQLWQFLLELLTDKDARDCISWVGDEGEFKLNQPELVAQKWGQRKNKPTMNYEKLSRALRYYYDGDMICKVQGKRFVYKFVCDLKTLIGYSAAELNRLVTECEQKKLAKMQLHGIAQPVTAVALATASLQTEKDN
The procedure, abridged:
as §1

The target in the next assay is T4, ERG (Homo sapiens, UniProt P11308 1-479).
T4 sequence: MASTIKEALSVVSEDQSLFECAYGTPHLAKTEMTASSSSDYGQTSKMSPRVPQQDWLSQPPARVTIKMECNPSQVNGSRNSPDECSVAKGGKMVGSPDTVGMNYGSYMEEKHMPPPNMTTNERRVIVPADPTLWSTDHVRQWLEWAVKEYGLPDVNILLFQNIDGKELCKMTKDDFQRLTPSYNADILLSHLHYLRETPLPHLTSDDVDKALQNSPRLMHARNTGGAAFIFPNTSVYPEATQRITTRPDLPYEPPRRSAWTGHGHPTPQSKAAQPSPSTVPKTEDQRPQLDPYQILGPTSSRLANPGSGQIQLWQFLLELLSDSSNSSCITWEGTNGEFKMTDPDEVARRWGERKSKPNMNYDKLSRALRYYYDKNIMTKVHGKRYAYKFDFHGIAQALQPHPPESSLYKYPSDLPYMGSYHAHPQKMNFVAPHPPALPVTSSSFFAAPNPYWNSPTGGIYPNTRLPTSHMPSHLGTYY
The procedure, abridged: as §1

In a further assay the target is ELF1 (Homo sapiens, UniProt P32519 1-619). The method, boiled down:
as §1

The target in the next assay is T5, EHF (Homo sapiens, UniProt Q9NZC4 1-300).
T5 sequence: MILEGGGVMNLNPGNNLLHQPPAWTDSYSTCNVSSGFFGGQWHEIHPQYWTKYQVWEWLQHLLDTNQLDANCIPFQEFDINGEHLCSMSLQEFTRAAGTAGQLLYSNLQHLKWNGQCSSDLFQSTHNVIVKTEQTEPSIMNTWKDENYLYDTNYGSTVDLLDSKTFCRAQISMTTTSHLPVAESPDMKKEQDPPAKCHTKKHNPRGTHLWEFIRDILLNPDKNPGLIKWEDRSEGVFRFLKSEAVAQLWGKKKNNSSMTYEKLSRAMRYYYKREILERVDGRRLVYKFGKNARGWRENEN
The method, boiled down:
as §1

For another assay, the target named is SPI1 (Homo sapiens, UniProt P17947 1-270). The procedure, abridged: as §1
A further assay has as its target SPIB (Homo sapiens, UniProt Q01892 1-262). The method, boiled down:
as §1

For the next assay, the target named is T6, ELK3 (Homo sapiens, UniProt P41970 1-407).
T6 sequence: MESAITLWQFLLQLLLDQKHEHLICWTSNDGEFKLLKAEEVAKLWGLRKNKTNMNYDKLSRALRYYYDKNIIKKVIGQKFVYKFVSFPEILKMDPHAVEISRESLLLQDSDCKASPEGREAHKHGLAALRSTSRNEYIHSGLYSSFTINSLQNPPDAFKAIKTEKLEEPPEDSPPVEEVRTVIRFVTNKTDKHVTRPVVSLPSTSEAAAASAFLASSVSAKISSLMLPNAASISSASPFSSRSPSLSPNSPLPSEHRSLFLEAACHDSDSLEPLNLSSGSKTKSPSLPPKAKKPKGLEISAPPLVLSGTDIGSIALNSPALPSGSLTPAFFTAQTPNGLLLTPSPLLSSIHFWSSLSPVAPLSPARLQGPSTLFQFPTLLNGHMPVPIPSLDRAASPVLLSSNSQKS
The procedure, abridged:
as §1

A further assay has as its target T7, FEV (Homo sapiens, UniProt Q99581 1-238).
T7 sequence: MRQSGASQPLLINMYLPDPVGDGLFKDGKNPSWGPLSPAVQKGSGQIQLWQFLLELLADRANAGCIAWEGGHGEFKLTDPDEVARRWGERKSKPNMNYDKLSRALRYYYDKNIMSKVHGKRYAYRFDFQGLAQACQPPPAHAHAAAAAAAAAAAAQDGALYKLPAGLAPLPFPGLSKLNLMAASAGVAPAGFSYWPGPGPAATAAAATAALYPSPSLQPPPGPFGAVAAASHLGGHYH
The method, boiled down:
as §1

The next assay addresses ETV5 (Homo sapiens, UniProt P41161 1-510). The procedure, abridged: as §1
The target in a further assay is T8, SPIC (Homo sapiens, UniProt Q8N5J4 1-248).
T8 sequence: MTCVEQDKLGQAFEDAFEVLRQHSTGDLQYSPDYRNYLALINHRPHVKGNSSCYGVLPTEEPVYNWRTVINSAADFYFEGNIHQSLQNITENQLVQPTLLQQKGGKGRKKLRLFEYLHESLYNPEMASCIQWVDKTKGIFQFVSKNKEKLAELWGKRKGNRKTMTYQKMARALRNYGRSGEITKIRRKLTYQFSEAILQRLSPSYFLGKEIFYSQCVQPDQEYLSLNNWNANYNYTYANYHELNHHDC
The method, boiled down:
as §1

For a further assay, the target named is ELF4 (Homo sapiens, UniProt Q99607 1-663). The procedure, abridged: as §1
For another assay, the target named is T9, ELK4 (Homo sapiens, UniProt P28324-2 1-405).
T9 sequence: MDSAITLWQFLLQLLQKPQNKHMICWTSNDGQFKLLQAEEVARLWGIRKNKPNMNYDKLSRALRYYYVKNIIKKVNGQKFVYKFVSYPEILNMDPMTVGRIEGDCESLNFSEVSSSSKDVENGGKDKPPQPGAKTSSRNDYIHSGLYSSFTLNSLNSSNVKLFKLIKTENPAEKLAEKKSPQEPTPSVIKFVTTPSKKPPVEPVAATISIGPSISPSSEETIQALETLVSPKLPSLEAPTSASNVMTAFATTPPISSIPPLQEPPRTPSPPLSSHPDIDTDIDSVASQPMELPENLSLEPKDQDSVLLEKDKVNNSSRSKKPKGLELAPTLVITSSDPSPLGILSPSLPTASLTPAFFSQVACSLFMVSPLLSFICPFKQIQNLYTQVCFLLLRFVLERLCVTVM
The procedure, abridged: as §1

The next assay addresses T10, ETV2 (Homo sapiens, UniProt O00321 1-342).
T10 sequence: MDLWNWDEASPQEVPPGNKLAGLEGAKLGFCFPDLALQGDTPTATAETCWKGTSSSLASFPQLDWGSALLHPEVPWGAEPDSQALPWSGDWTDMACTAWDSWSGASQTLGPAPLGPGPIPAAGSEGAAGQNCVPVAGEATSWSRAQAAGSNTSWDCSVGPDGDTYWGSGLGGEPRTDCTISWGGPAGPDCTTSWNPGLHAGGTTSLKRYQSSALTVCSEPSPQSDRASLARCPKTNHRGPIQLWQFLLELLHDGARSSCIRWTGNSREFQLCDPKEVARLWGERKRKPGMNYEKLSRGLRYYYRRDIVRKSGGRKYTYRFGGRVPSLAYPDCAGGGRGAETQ
The method, boiled down:
as §1

A further assay deals with T11, ELF3 (Homo sapiens, UniProt P78545 1-371).
T11 sequence: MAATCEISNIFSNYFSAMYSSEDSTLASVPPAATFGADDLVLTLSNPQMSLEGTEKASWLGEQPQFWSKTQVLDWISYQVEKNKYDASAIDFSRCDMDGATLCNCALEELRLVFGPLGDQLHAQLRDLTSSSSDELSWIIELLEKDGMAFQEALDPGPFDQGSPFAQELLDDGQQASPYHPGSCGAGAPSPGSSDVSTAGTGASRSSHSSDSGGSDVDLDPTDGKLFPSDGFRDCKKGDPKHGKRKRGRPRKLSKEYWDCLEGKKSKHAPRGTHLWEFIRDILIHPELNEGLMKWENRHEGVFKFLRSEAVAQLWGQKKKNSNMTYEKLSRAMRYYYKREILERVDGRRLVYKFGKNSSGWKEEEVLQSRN
The method, boiled down: as §1

The next assay has as its target ETV1 (Homo sapiens, UniProt P50549 1-477). The procedure, abridged:
as §1

SPIB, sequence (Q01892 whole entry): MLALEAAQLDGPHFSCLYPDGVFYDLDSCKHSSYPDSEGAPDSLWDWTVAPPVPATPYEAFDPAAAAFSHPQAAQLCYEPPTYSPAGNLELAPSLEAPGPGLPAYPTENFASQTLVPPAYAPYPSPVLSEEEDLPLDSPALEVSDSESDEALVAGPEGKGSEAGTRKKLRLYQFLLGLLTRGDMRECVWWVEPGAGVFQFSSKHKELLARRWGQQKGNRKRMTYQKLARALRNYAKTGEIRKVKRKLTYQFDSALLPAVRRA
ETV5, sequence (P41161 whole entry): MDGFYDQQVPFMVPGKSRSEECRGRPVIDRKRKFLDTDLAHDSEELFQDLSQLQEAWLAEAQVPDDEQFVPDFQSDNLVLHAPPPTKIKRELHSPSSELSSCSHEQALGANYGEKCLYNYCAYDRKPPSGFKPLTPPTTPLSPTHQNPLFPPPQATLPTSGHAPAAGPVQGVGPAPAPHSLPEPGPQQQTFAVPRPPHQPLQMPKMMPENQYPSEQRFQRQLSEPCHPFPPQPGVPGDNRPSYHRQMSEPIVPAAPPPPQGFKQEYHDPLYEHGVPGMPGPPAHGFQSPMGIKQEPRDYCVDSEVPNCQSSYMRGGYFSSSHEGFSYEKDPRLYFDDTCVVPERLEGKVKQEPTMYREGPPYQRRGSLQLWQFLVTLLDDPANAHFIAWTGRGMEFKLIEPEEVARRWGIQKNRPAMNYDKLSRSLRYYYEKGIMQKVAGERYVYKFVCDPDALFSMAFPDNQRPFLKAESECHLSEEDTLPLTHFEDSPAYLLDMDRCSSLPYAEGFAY
ELF4, sequence (Q99607 whole entry): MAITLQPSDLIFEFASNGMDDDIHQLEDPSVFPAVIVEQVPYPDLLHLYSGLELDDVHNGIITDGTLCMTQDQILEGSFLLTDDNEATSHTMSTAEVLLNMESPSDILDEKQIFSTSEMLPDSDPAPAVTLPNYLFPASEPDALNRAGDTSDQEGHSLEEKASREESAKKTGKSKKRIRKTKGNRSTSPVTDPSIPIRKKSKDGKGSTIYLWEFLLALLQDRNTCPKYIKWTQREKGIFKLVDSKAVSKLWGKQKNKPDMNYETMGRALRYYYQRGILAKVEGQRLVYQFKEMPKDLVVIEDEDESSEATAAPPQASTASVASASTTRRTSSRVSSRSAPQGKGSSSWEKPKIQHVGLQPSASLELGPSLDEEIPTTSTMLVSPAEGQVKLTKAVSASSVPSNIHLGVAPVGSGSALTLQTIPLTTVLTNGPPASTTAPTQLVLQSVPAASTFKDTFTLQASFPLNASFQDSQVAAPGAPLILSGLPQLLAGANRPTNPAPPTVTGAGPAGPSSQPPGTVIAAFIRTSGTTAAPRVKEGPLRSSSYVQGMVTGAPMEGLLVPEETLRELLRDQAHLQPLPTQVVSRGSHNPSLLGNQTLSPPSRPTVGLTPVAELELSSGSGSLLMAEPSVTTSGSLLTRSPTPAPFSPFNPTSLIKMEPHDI
ETV1, sequence (P50549 whole entry): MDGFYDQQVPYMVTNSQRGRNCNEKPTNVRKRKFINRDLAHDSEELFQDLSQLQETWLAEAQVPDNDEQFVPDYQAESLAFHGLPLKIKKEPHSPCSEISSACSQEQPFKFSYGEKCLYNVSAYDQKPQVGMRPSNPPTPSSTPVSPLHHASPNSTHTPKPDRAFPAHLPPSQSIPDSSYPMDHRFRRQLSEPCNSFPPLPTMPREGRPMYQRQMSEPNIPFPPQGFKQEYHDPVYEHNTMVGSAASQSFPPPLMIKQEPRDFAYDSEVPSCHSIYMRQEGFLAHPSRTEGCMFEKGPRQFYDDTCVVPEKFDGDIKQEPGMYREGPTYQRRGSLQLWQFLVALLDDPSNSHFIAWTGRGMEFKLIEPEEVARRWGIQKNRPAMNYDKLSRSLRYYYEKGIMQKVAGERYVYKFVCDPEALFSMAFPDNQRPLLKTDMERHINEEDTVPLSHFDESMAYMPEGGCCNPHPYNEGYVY
ELF1, sequence (P32519 whole entry): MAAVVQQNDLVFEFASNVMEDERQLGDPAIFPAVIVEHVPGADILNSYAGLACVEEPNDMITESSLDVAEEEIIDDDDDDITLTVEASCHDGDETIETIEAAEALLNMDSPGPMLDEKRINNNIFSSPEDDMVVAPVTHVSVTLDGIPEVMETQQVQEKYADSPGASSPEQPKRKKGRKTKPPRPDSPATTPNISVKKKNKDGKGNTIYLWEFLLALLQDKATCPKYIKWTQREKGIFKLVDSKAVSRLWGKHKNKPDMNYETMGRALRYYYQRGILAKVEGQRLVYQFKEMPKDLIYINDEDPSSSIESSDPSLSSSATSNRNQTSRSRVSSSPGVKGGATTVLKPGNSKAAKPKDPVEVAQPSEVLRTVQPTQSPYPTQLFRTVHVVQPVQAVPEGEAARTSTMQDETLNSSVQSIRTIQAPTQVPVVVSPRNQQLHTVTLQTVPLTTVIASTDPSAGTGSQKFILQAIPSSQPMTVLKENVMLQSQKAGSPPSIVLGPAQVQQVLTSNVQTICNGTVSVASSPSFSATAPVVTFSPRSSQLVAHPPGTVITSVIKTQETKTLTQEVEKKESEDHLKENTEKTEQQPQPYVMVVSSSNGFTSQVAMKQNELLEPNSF

Regarding CATAAC, the binding signal was 1.09 fold enrichment (6-mer frequency, TF over GST control) in the assay with FLI1; 1.2 fold enrichment (6-mer frequency, TF over GST control) with ELK1; 1.15 fold enrichment (6-mer frequency, TF over GST control) in the assay with GABPA; 1.1 fold enrichment (6-mer frequency, TF over GST control) with ERG; 1.22 fold enrichment (6-mer frequency, TF over GST control) with ELF1; 1.09 fold enrichment (6-mer frequency, TF over GST control) in the assay with EHF. Moreover, the binding signal in the assay with SPI1 is 1.16 fold enrichment (6-mer frequency, TF over GST control); in the assay with SPIB it was 1.13 fold enrichment (6-mer frequency, TF over GST control); with ELK3, 1.18 fold enrichment (6-mer frequency, TF over GST control); in the assay with FEV, 1.08 fold enrichment (6-mer frequency, TF over GST control); with ETV5 it was 1.16 fold enrichment (6-mer frequency, TF over GST control); with SPIC, 1.2 fold enrichment (6-mer frequency, TF over GST control). The binding signal is 1.1 fold enrichment (6-mer frequency, TF over GST control) with ELF4; 1.25 fold enrichment (6-mer frequency, TF over GST control) in the assay with ELK4; 1.11 fold enrichment (6-mer frequency, TF over GST control) with ETV2; 1.13 fold enrichment (6-mer frequency, TF over GST control) in the assay with ELF3; 1.1 fold enrichment (6-mer frequency, TF over GST control) with ETV1.
